GRIN3A LBD mod = modulators (binders) of human NR3A ligand-binding domain; NR3A LBD differential scanning fluorimetry, Tm shift; 0% = protein alone, 100% = glycine-bound protein; Tm shift relative to glycine control, % at 25 µM; hit rate 2.5% among 340,000;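 active = melting temperature shift of at least 10% of the positive control shift, at one fixed dose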
Myeloid diff 2 = promotes myeloid progenitor differentiation; hit rate 1% among 360,000; calls only at 10 µM; AID 624256; ER-HoxA9 myeloid progenitors, lysozyme-GFP differentiation, flow cytometry;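 active = normalized GFP-positive differentiation at or above the plate's own cutoff, the solvent-only control mean plus 3 SD; inconclusive = no clear call, values can overlap the other calls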;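 note: cells exposed to compound for four days before flow analysis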
rCAG RNA binder = binds r(CAG) RNA repeats; r(CAG) RNA repeat, TO-PRO-1 dye displacement fluorescence; inhibition, % at 3 µM; hit rate 1.3% among 370,000; AID 651821;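 active = inhibition above the plate cutoff, the mean of all test compounds on that plate plus 3 SD, cut at about 35% in these data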;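 note: 0% = DMSO alone and 100% = 100 µM mitoxantrone as full dye displacement; higher means more dye released from RNA so lower well fluorescence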
FAS TE block = blocks the thioesterase domain of human fatty acid synthase; P49327; recombinant FAS-TE, OMFH fluorogenic substrate, fluorescence endpoint; inhibition, % at 15 µM; hit rate 0.67% among 360,000;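 active = compounds whose normalised, plate-corrected inhibition of enzyme fluorescence in the single-dose primary screen is 50% or more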;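 note: 0% = DMSO with enzyme and 100% = substrate without enzyme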
MPTP block = inhibitors of mitochondrial permeability transition pore | inhibition, % at 10 µM | hit rate 1.4% among 360,000 | AID 602449 | isolated mouse mitochondria, Ca2+ swelling absorbance, 30 min;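 active = inhibition of 50% or more, scaled per plate between neutral and stimulator controls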;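 note: 0% = DMSO wells given calcium and 100% = 1 mM EGTA wells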
MPTP counter = mitochondrial membrane potential, counter-screen; shares compounds with MPTP block; isolated mitochondria, Rhodamine 123 fluorescence; inhibition, % at 10 µM; hit rate 78% among 5,000; in the data active = inhibition above about 22%;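 note: 0% = DMSO vehicle and 100% = positive control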
MPTP swell DR = dose response confirmation of mitochondrial permeability transition pore inhibitors; isolated mitochondria swelling, absorbance; shares compounds with MPTP block; hit rate 58% among 780; IC50, µM; AID 651561; in the data active = IC50 below about 20 µM
MPTP counter DR = counter-screen for mitochondrial permeability transition pore inhibitors, dose response | shares compounds with MPTP block | isolated mitochondria counterscreen, fluorescence read-out | IC50, µM | hit rate 49% among 780; in the data active = IC50 below about 80 µM
* hit, by the source's call; i = inactive; u = inconclusive; x = not tested or not shown; + = active, no number. Most compounds without a hit are left out; they make up all but 5.7% or so of the library.

SMILES	GRIN3A LBD mod	Myeloid diff 2	rCAG RNA binder	FAS TE block	MPTP block	MPTP counter	others
Cc1cccc(NC(=O)C2CC(O)CN2C(=O)Oc2ccccc2)c1 (stereo not drawn)	-0.6	i	0.2	-2.5	0.5	x
CCCC[C@H]1C2CC(OC(=O)Nc3ccccc3C(F)(F)F)C(C2)[C@H]2CCCCN21 (stereo partly drawn)	x	x	2.4	x	x	x
Clc1ccc(N2CCN(/N=C/c3ccncc3)CC2)cc1	0.0	i	-6.2	3.6	60.7*	50.0*
O=[N+]([O-])c1ccc(O)c(N=Cc2sc3ccccc3c2O)c1	15.9*	i	8.6	33.2	59.8*	67.3*
O=C(O)c1cccc(S(=O)(=O)Nc2ccc(O)c(Sc3nc4ccccc4s3)c2)c1	-12.2	i	28.8	-4.5	-3.0	x
NC(=S)NN=C1c2cc(Cl)ccc2-c2c1cc(Cl)cc2[N+](=O)[O-]	11.5*	i	x	15.3	92.7*	73.9*
COC(=O)CN1CCN(C(=O)c2csc3ccccc23)CC1	x	x	5.6	x	x	x
COCc1[nH]nc2c1C(c1ccc(C)cc1)NC2=O (stereo not drawn)	x	x	2.7	x	x	x
CCOC(=O)c1ccc(Oc2cn[nH]c2-c2ccc(O)cc2O)cc1	28.6*	i	5.8	-146.3	54.7*	26.3*
COc1ccc(Cn2ccc3ccc(-c4ccc5ccn(Cc6ccc(C#N)cc6)c5c4)cc32)cc1	x	x	12.8	x	x	x
COCCNc1nc(-c2ccc(Cl)cc2C)c2sccc2n1	x	i	0.2	9.7	-0.4	x
Cc1ccc(/C=C2\C(=N)N3N=C(CC(=O)N4CCOCC4)SC3=NC2=O)o1	-2.6	i	24.4	-5.8	-0.9	x
CCCc1c(NC(=O)Nc2ccc(Cl)cc2Cl)cnn1-c1ccccc1	-8.6	i	-7.8	-1.4	83.4*	75.6*
CC(C)C(=O)Nc1nc2cc3c(cc2s1)OCCO3	1.1	i	0.9	-2.3	0.4	x
CCOc1ccccc1CNS(=O)(=O)c1ccc(-c2cnc(C3CC3)o2)cc1	-5.3	u	2.5	19.7	50.8*	84.3*
Cc1nc(OCc2ccccc2)c2ccccc2n1	-1.6	i	-2.8	-8.6	71.8*	14.9	MPTP swell DR=11.7*;MPTP counter DR=26.7*
Cc1ccc(Cn2cc(COC(=O)Nc3ccc(F)cc3)nn2)cc1	x	x	-0.9	x	x	x
CN(c1ccccc1)S(=O)(=O)c1cccc(C(=O)NNC(=O)c2ccccc2)c1	-0.3	i	-2.1	-2.6	55.5*	37.9*
Cc1c(CCC(=O)O)c(=O)oc2cc(OCc3cccc(F)c3)ccc12	-4.5	i	20.0	12.0	0.1	x
C#CCCC(=O)O[C@H]1CCC[C@@]2(C(=O)N(Cc3ccccc3)c3ccccc32)[C@H]1NC(=O)CCc1ccccc1	x	x	2.7	x	x	x
CCN1CCN(c2cc(-c3ccccc3)nc3cc(-c4cccc(F)c4)nn23)CC1	2.7	i	2.9	15.8	99.3*	-22.7	MPTP swell DR=11.2*;MPTP counter DR=>80
Fc1ccc(C2=Nn3c(nnc3C3CCCCC3)SC2)cc1	x	x	-1.1	x	x	x
Nc1nc2ccccc2n1CCOc1ccccc1Cl	1.4	i	1.7	-23.7	73.6*	19.2	MPTP swell DR=8.95*;MPTP counter DR=27.2*
O=C(/C=C/c1cc([N+](=O)[O-])ccc1OC(F)F)Nc1cccc([N+](=O)[O-])c1	1.8	i	-0.6	5.0	89.3*	9.6	MPTP swell DR=8.2*;MPTP counter DR=<2.5*
C[C@@H]1C=CCCO[C@]12C(=O)N(Cc1ccc(Br)cc1)c1cccc(Br)c12	x	x	2.5	x	x	x
SMILES	GRIN3A LBD mod	Myeloid diff 2	rCAG RNA binder	FAS TE block	MPTP block	MPTP counter	others
Cc1ccc(S(=O)(=O)NN=C2C3CC4CC(C3)CC2C4)cc1[N+](=O)[O-]	-2.6	i	0.8	-7.5	-0.3	x
Cc1sc2ncnc(NCC(C)(C)N3CCOCC3)c2c1C	-8.2	i	-6.5	0.2	80.2*	84.1*
O=c1[nH]nc(Cc2ccc(-c3ccc(Cl)cc3)o2)c2ccccc12	0.5	i	1.9	-4.9	64.5*	19.6	MPTP swell DR=>100;MPTP counter DR=10*
Cc1ccc(OCCC(=O)Nc2ccc(F)c(Cl)c2)cc1	-2.3	i	-2.5	32.2	66.9*	63.7*
O=C(Nc1ccc(OC(F)F)cc1)Nc1cccc(C(F)(F)F)c1	38.9*	i	10.2	36.7	85.5*	63.3*
COc1cccc(CC2(CO)CCCN(Cc3ccc(OC)c(C)c3OC)C2)c1 (stereo not drawn)	-0.7	i	-8.4	2.6	1.3	x
Cc1ccccc1N1CCN(S(=O)(=O)c2ccc3c(c2)n(C)c(=O)c(=O)n3C)CC1	x	x	7.3	x	x	x
CC(Oc1ccc(Cl)cc1Cl)C(=O)Nc1ccncc1 (stereo not drawn)	-1.5	i	-1.9	-4.5	76.8*	73.6*
COc1ccc(NC(=O)C2CCCC2)cc1	0.2	i	-1.2	-6.6	-0.8	x
CCOc1cc(/C=C2\C(=N)N3N=C(N4CCCCC4)SC3=NC2=O)ccc1OC(=O)c1ccco1	-29.8	i	29.8	3.4	-1.1	x
CC(=O)Nc1cccc(NC(=O)c2ccc(COc3ccccc3)cc2)c1	-3.1	i	4.4	-0.7	0.8	x
COc1ccccc1NC(=O)Cn1c(C)cc(=O)c2cccc(OC)c21	0.2	i	-2.2	-1.7	70.5*	55.2*
COC(=O)c1cc(-c2ccc(Cl)s2)c(=O)n2c1CCC2	x	x	2.1	x	x	x
CN(Cc1ccccc1)c1nc(-c2cccc([N+](=O)[O-])c2)nc2ccccc12	-5.3	i	3.6	30.6	67.0*	0.7	MPTP swell DR=19.1*;MPTP counter DR=>80
N/C(=N\OC(=O)Nc1cccc(C(F)(F)F)c1)c1ccno1	-0.6	i	1.6	-2.2	71.9*	94.1*
O=c1[nH]c(-c2ccc(F)cc2)nc2c1sc(=S)n2-c1ccccc1	-2.7	i	5.6	0.8	55.6*	8.1	MPTP swell DR=i;MPTP counter DR=<2.5*
Cc1nc(Nc2ccc(S(=O)(=O)N3CCCCC3C)cc2)c2nnn(Cc3ccccc3)c2n1 (stereo not drawn)	-2.1	+	0.6	44.1	67.8*	14.1	MPTP swell DR=i;MPTP counter DR=>80
Cc1[nH]nc2c1C(c1ccc(Br)cc1)N(Cc1ccccc1)C2=O (stereo not drawn)	x	x	2.8	x	x	x
CC(C)(C)c1cnnn1-c1ccc(/C=N/Nc2ccc([N+](=O)[O-])cc2)cc1	-0.1	i	3.9	25.8	73.5*	68.3*

Screening data (PubChem BioAssay)
